The source of these data is PubChem BioAssay (NCATS).

Molecules are shown by their SMILES. Values joined by “and” are separate entries in the source; they are usually repeats but may differ in a detail not shown here. Equal entries are not always repeated. Records with an inconclusive call do not appear. Values without a mark were called inactive. Active and inactive are the calls of the source. Calls follow the shape of the dose curve; as a rule, active = well fitted inhibition curve with a large enough effect; inconclusive = small, poorly fitted or top-dose-only effect; inactive = flat fitted curve, though single readings scatter.

In test [1] the test system is CRL-7250. The test is described as follows: Cytotoxic Profiling of Annotated Libraries Using Quantitative High-Throughput Screening (AID 1296008). As to max response: % is scaled to controls: 0 for no effect and ±100 for the full control effect. As to conditions: Five cell lines viability, CellTiter-Glo ATP luminescence, 48-72 h; max response: hits give low values. The method in brief:
(§1)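 Cells exposed to compounds for 48 or 72 hr at 37 degrees Celsius. Viability read as ATP-coupled luminescence with CellTiter-Glo after 10 min at room temperature.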
For orientation: ATP-based viability assays read luminescence as a measure of living cells.

The subject of test [2] is HEK293. The description is as above. As to conditions: Five cell lines viability, CellTiter-Glo ATP luminescence, 48-72 h; max response: hits give low values. The method in brief:
as §1

Test [3] deals with HaCat. Described as above. The settings on record: Five cell lines viability, CellTiter-Glo ATP luminescence, 48-72 h; max response: hits give low values. The method in brief: as §1
Test [4] concerns KB-3-1. The description is as above. The settings on record: Five cell lines viability, CellTiter-Glo ATP luminescence, 48-72 h; max response: hits give low values. Summed up:
as §1

For test [5], the system named is NIH3T3. The test is described as above. The settings on record: Five cell lines viability, CellTiter-Glo ATP luminescence, 48-72 h; max response: hits give low values. Summed up:
as §1

Test [6] has as its system MCC-13. The test is described as follows: qHTS assay to identify novel small-molecules to repurpose for Merkel cell carcinoma treatment (AID 1296009). The settings on record: MCC and control cell lines, CellTiter-Glo viability, 72 h; series mostly up to 46 µM. The method in brief: (§2)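 Dose-response viability screen; 72 hr exposure at 37 degree celsius; CellTiter-Glo added, 10 min room temperature, luminescence read; RLUs scaled between no-cell and DMSO wells.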
For orientation: qHTS replaces the single test concentration by a dilution series.

Test [7] deals with MCC-26. Described as above. As to conditions: MCC and control cell lines, CellTiter-Glo viability, 72 h; series mostly up to 46 µM. The method in brief:
as §2

Test [8] has as its system HEK293T. The description is as above. As to conditions: MCC and control cell lines, CellTiter-Glo viability, 72 h; at 44.8 µM (top of the series) unless noted. The method in brief: as §2
For test [9], the system named is P93_24. The test is described as follows: qHTS profiling for inhibitors of Plasmodium falciparum proliferation (AID 504749). The settings on record: P. falciparum in erythrocytes, SYBR Green DNA, 72 h; series mostly up to 28.7 µM. Summed up:
(§3)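 Each compound contacts P. falciparum-infected red blood cells for 72 h at 37 C; lysis buffer (Tris, EDTA, saponin, Triton X, SYBR Green I) is added and fluorescence measured next morning; values normalized to controls.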

The test system of test [10] is P94_40. The test is described as above. As to conditions: P. falciparum in erythrocytes, SYBR Green DNA, 72 h; series mostly up to 28.7 µM. Summed up:
as §3

For test [11], the system named is PAD. Described as above. As to conditions: P. falciparum in erythrocytes, SYBR Green DNA, 72 h; series mostly up to 28.7 µM. The method in brief:
as §3

Test [12] deals with PC15. The test is described as above. As to conditions: P. falciparum in erythrocytes, SYBR Green DNA, 72 h; series mostly up to 28.7 µM. The method in brief:
as §3

The subject of test [13] is PC49. Described as above. As to conditions: P. falciparum in erythrocytes, SYBR Green DNA, 72 h; series mostly up to 28.7 µM. Summed up:
as §3

The subject of test [14] is SC27B. The test is described as above. As to conditions: P. falciparum in erythrocytes, SYBR Green DNA, 72 h; series mostly up to 28.7 µM. The method in brief:
as §3

Test [15] deals with TAB109. The test is described as above. As to conditions: P. falciparum in erythrocytes, SYBR Green DNA, 72 h; series mostly up to 28.7 µM. Summed up:
as §3

Test [16] has as its system TAB113. Described as above. As to conditions: P. falciparum in erythrocytes, SYBR Green DNA, 72 h; series mostly up to 28.7 µM. Summed up:
as §3

Test [17] deals with TAB165. The test is described as above. As to conditions: P. falciparum in erythrocytes, SYBR Green DNA, 72 h; series mostly up to 28.7 µM. Summed up: as §3
For test [18], the system named is W2. Described as above. As to conditions: P. falciparum in erythrocytes, SYBR Green DNA, 72 h; series mostly up to 28.7 µM. Summed up: as §3
Test [19] has as its system HACAT. The test is described as follows: qHTS assay to identify novel small-molecules to repurpose for Merkel cell carcinoma treatment (AID 1296009). The settings on record: MCC and control cell lines, CellTiter-Glo viability, 72 h; at 44.8 µM (top of the series) unless noted. Summed up: as §2
Also: nearly all actives have a fitted effect of over 60% in size.
Potency is read from the fitted curve at half-maximal effect.

Regarding `Cc1ccc(S(=O)(=O)Nc2nc3ccccc3nc2Nc2ccc3nsnc3c2)cc1`, the results for the max response in test [1], in test [2] and in [5] were -6.76%, 4.32% and -28.1%, respectively. In test [3], the Potency is 14.4 µM (active). The result in test [4] was inactive. Further, the Potency entry in test [6] and in test [7] was “inactive” in each case.

As for `CC[C@H](CC#N)OC(=O)N[C@@H](C)c1cccc(NC(=O)Nc2ccc(-c3cnco3)c(OC)c2)c1`, the Potency was 1.66 µM (active) and 1.03 µM (active) in test [1]; 0.418 µM (active) in [2]; 1.32 µM (active) and 1.64 µM (active) in test [4]; 1.18 µM (active) and 1.3 µM (active) in [5]; 4.18 µM (active) in test [6].

Consider `CCC(=O)N1CCN(c2ccc(-n3c(=O)ccc4cnc5ccc(-c6cnc7ccccc7c6)cc5c43)cc2C(F)(F)F)CC1`, for which the Potency in test [1] is 0.0841 µM (active); in test [2], 14.8 nM (active) and 53.1 nM (active); in test [3], 1.05 µM (active) and 668 nM (active); in test [5] it was 33.2 nM (active) and 237 nM (active).

As to `O=C(NC[C@H](O)CO)c1ccncc1Nc1ccc(I)cc1F`, the values for the Potency in [1] and in [5] were 16.6 µM (active) and 8.33 µM (active), respectively. In test [2], the max response was -10.7%. Also, the compound was classed as inactive in test [4]. Also, in test [7], the Potency entry was “inactive”.

For the compound `COc1ccc(-c2nc3ccc(C4=NNC(=O)CC4C)cc3[nH]2)cc1` (stereo unspecified), in test [1], the outcome was inactive. Moreover, the Potency in test [2] is 18.8 µM (active) and 23.1 µM (active). The max response in test [4] was -4.82%. Also, the Potency entry in test [7] is “inactive”.

For `Cn1cnc(-c2cc3nccc(Oc4ccc(NC(=S)NC(=O)Cc5ccccc5)cc4F)c3s2)c1`, the Potency is 26.4 µM (active) in [1]; 23.5 µM (active) in test [2]; 11.8 µM (active) and 13 µM (active) in test [5]. Besides, in test [6], the Potency result is “inactive”.

With `Cn1cc(-c2ccc3nnc(Sc4ccc5ncccc5c4)n3n2)cn1`, the max response in [1] is -0.0054%; in test [3], 1.95%; in [4], 3.63%. Moreover, the compound was classed as inactive in test [2] and in test [8]. The Potency result in test [6] and in test [7] was “inactive” each time.

Turning to `CN(C)CCN(C)C(=O)c1ccc(NC(=O)Nc2ccc(-c3nc(N4CCOCC4)c4ccn(CC(F)(F)F)c4n3)cc2)cc1`, the Potency in [1] is 0.0662 µM (active); in [4], 0.0015 µM (active); in test [5], 0.059 µM (active). Further, the max response in test [2] is -108%. Besides, the Potency entry in test [6] was “inactive”.

As to `COc1c(C)c2c(c(O)c1CC=C(C)CCC(=O)OCCN1CCOCC1)C(=O)OC2`, the Potency was 7.08 µM (active) in test [9]; 7.94 µM (active) in [10]; 11.2 µM (active) in test [11]; 5.01 µM (active) in test [14]; 7.08 µM (active) in test [15]; 5.01 µM (active) in test [16]. Besides, the Potency in test [17] is 5.01 µM (active); in test [18] it was 6.01 µM (active); in [1] it was 3.32 µM (active); in [2], 3.72 µM (active); in test [5], 5.26 µM (active). In addition, the call in test [12] and in [13] was inactive. Further, the max response in [3] was -7.64%.

As for `Cc1cc(-c2ncc(CC(=O)Nc3ccc(-c4cnccn4)cn3)cc2C)ccn1`, the Potency in [1] is 10.5 µM (active) and 6.51 µM (active); in test [2] it was 9.35 µM (active) and 8.2 µM (active). The max response was -23.2% and -10.9% in test [3]; -16.2% and -6.07% in test [5]. Also, the Potency result in test [6] and in test [7] was “inactive” in each case.

`COc1c(C)cnc(Cn2cnc3c(Cl)nc(N)nc32)c1C`: the Potency was 0.935 µM (active) in test [1], 0.132 µM (active) in test [2], 0.296 µM (active) in test [3] and 0.526 µM (active) in test [5].

Take `O=c1[nH]nc(OCCCc2ccc(Cl)cc2)c(NCc2cccnc2)c1Br`: the Potency in [1] was 6.51 µM (active); in test [2], 3.32 µM (active) and 7.31 µM (active); in [3] it was 20.9 µM (active). The max response is 3.09% in test [4]; 1.68% and -21.7% in [5]. The Potency result in test [7] was “inactive”.

Regarding `COc1ccc(-c2cc3nccn3c(Nc3ncccc3C(N)=O)n2)cc1OC`, the Potency is 2.09 µM (active) in [1]; 1.48 µM (active) and 5.8 µM (active) in [2]. The values for the max response in test [3] and in test [4] were -23.8% and -9.74%, respectively. Moreover, the Potency result in test [6] and in test [7] was “inactive” in each case.

Regarding `CN1CC(=O)NC1=NC(=O)Nc1cccc(Cl)c1`, the max response in test [1] is -9.31%; in [2] it was -3.54%; in test [4] it was 5.76%; in test [5], -5.12%. Also, the Potency result in [6] and in test [7] was “inactive” each time.

In the case of `O=C(c1ccc(C=Cc2n[nH]c3ccccc23)cc1)N1CCNCC1`, the max response is -12.3% in [1] and -9.22% in [2]. Further, the Potency in test [4] is 9.35 µM (active); in [5], 2.35 µM (active). Moreover, the Potency result in [6] is “inactive”.

As to `NC[C@H]1O[C@H](O[C@@H]2[C@@H](O)[C@@H](O[C@H]3O[C@H](CO)[C@@H](O)[C@H](N)[C@@H]3O)[C@H](N)C[C@@H]2N)[C@H](O)[C@@H](O)[C@H]1O`, the max response in test [1] was -1.7%; in test [2], -2.16%; in [3], -1.4%; in test [4], 4.43%; in [5] it was -1.04%. The Potency result in [6] and in test [7] was “inactive” throughout.

Turning to `COC(=O)Nc1ccc(-c2nc(N3CCOCC3)c3cnn(C4CCN(C(=O)OC)CC4)c3n2)cc1`, the Potency is 0.332 µM (active) in test [1], 1.66 µM (active) in test [2], 1.48 µM (active) in [4] and 4.18 µM (active) in [5].

`COc1ccc(CCN(C)CCCOc2ccc(S(=O)(=O)c3[nH]c4ccccc4c3C(C)C)cc2)cc1OC`: the outcome in test [1] was inactive. The values for the max response in test [2], in [3] and in [4] were -1.95%, -8.82% and 5.18%, respectively. Moreover, the Potency result in test [6] and in test [7] was “inactive” throughout.

As to `CCC(C)SSc1ncc[nH]1` (stereo unspecified), the results for the max response in test [1] and in test [5] were -3.49% and -14.8%, respectively. Also, in test [2], the Potency was 13.2 µM (active). The compound was classed as inactive in [3] and in test [19]. In addition, in test [7], the Potency entry was “inactive”.
